Results taken from the supplement of paper PMC11732987, “Enantioselective OTUD7B fragment discovery through chemoproteomics screening and high-throughput optimisation” (Communications Chemistry, 2025).

Assays:
Assay in all cases: log2 ratio of Biotin-Ahx-Ub-VS probe labelling (fragment/DMSO); higher = less target engagement (more negative = stronger competition), active = hit call of the paper (q ≤ 0.05, log2 ratio ≤ -1)
Settings in all cases: compound concentration: 200 uM; treatment time: 3 h
[1] = target: T1, USP19 (UniProt O94966)
T1 sequence (whole entry): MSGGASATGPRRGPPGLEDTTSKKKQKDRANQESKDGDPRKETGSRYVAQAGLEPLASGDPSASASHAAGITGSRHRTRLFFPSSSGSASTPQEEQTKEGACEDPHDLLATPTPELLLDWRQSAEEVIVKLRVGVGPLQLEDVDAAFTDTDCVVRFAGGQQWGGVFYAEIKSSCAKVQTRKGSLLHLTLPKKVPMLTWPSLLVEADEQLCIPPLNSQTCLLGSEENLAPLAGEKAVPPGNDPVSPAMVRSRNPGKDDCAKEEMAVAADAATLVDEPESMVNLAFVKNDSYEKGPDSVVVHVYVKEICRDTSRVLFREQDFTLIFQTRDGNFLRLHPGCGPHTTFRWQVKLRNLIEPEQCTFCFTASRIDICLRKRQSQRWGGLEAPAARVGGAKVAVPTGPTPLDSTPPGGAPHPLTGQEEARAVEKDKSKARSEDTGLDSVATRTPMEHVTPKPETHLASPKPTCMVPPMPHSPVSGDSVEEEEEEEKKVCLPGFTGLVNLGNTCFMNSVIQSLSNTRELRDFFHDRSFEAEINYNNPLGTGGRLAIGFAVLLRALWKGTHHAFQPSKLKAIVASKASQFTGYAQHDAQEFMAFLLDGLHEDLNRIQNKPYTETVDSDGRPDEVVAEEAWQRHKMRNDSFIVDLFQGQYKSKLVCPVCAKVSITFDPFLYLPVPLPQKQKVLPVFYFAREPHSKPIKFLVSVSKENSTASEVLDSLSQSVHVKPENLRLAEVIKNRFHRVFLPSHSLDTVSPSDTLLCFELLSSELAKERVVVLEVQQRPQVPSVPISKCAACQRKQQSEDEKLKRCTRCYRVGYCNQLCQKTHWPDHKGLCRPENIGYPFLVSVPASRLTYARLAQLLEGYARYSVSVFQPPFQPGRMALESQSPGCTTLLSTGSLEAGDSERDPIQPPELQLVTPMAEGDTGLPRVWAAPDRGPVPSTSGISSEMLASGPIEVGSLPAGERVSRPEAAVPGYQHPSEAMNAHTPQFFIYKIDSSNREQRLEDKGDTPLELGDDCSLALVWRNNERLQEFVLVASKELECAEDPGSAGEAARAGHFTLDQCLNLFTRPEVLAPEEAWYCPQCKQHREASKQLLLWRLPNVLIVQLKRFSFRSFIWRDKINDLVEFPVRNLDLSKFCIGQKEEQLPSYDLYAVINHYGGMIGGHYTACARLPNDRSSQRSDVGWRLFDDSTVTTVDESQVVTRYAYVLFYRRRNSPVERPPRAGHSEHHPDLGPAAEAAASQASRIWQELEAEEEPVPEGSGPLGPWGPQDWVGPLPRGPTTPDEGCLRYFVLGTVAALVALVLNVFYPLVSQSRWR
Summary of the method: (§1)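 HEK293T lysate, 495 µg per sample in Tris/CHAPS/IGEPAL buffer with protease inhibitors, was treated in triplicate with fragment at 200 µM or vehicle for 3 h and then with Biotin-Ahx-Ub-VS at 0.5 µM final for 1 h. Labelled DUBs were NeutrAvidin-enriched, digested with LysC and trypsin, and run by diaPASEF LC-MS/MS. Spectronaut label-free quantities were global-median-normalised, and values are average log2 fragment/vehicle ratios by unpaired t-test on proteins with ≥2 unique peptides.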

[2] = target: T2, USP22 (UniProt Q9UPT9)
T2 sequence (whole entry): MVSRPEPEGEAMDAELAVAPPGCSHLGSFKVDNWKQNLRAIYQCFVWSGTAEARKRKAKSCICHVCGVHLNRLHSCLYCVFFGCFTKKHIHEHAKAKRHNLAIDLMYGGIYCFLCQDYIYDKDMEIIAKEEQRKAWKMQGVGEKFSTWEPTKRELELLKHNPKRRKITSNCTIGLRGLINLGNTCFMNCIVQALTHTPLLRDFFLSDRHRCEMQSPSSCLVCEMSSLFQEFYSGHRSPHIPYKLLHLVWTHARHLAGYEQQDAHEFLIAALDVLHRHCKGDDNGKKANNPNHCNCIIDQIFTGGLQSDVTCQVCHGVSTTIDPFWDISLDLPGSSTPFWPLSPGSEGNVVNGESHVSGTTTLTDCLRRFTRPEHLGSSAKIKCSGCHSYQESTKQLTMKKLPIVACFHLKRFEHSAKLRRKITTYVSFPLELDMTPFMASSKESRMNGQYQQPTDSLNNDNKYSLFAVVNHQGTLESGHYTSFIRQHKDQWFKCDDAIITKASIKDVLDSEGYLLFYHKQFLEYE
Summary of the method: as §1

[3] = target: USP24 (UniProt Q9UPU5)
Summary of the method: as §1

[4] = target: T3, USP25 (UniProt Q9UHP3)
T3 sequence (whole entry): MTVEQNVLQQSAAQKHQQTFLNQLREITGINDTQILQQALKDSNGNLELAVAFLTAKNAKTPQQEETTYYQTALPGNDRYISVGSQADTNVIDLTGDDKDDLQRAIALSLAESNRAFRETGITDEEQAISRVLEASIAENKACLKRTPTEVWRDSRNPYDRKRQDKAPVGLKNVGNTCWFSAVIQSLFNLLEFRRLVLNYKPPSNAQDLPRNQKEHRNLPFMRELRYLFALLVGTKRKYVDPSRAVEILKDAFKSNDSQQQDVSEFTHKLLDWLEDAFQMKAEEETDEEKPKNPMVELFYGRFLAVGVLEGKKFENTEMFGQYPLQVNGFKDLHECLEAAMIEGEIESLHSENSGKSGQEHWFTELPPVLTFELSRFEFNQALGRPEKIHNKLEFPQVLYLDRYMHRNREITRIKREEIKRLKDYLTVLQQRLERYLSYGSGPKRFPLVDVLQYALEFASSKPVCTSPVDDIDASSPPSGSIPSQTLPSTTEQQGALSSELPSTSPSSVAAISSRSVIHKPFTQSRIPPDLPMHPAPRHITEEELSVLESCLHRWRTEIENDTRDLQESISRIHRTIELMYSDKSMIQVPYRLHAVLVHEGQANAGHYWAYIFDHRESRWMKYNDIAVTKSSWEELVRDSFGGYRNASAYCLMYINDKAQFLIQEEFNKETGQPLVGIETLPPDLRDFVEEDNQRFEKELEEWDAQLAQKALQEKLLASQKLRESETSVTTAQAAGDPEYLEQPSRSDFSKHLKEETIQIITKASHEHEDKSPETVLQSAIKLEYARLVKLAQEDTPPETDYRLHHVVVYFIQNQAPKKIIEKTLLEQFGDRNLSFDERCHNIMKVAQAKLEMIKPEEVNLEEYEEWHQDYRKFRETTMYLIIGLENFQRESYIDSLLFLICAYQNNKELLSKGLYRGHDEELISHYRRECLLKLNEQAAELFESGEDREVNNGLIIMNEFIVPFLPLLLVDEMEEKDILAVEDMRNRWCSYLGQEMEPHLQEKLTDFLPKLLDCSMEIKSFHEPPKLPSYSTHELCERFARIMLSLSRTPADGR
Summary of the method: as §1

[5] = target: T4, USP28 (UniProt Q96RU2)
T4 sequence (whole entry): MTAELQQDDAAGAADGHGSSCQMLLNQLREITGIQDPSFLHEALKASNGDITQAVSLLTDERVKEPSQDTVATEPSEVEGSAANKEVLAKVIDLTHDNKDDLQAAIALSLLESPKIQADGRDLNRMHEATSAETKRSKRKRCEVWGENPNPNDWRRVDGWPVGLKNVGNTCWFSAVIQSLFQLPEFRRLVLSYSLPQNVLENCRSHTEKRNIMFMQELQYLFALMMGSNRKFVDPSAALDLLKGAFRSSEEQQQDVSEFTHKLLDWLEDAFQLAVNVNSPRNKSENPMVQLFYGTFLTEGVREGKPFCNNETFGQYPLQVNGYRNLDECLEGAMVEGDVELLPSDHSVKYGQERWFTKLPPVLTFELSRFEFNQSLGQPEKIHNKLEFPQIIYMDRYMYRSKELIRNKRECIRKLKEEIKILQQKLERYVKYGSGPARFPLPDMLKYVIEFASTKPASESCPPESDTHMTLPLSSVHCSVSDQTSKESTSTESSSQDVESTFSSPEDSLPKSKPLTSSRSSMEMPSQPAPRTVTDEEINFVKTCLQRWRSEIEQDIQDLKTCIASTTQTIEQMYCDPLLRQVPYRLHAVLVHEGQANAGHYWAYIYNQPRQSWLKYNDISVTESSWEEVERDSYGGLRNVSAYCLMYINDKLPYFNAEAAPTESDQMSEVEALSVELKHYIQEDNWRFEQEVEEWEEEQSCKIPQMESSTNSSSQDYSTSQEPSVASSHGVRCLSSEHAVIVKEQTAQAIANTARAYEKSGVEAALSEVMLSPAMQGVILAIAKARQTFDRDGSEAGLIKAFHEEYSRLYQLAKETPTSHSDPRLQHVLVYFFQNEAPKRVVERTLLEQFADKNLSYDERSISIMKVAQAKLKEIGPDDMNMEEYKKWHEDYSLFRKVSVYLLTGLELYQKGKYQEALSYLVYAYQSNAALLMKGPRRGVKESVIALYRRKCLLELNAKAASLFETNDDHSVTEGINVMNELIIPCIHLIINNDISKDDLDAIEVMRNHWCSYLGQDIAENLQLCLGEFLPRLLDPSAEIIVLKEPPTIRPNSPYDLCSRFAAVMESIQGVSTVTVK
Summary of the method: as §1

Measured: log2 ratio of Biotin-Ahx-Ub-VS probe labelling

Chain of USP24 (Q9UPU5 whole entry): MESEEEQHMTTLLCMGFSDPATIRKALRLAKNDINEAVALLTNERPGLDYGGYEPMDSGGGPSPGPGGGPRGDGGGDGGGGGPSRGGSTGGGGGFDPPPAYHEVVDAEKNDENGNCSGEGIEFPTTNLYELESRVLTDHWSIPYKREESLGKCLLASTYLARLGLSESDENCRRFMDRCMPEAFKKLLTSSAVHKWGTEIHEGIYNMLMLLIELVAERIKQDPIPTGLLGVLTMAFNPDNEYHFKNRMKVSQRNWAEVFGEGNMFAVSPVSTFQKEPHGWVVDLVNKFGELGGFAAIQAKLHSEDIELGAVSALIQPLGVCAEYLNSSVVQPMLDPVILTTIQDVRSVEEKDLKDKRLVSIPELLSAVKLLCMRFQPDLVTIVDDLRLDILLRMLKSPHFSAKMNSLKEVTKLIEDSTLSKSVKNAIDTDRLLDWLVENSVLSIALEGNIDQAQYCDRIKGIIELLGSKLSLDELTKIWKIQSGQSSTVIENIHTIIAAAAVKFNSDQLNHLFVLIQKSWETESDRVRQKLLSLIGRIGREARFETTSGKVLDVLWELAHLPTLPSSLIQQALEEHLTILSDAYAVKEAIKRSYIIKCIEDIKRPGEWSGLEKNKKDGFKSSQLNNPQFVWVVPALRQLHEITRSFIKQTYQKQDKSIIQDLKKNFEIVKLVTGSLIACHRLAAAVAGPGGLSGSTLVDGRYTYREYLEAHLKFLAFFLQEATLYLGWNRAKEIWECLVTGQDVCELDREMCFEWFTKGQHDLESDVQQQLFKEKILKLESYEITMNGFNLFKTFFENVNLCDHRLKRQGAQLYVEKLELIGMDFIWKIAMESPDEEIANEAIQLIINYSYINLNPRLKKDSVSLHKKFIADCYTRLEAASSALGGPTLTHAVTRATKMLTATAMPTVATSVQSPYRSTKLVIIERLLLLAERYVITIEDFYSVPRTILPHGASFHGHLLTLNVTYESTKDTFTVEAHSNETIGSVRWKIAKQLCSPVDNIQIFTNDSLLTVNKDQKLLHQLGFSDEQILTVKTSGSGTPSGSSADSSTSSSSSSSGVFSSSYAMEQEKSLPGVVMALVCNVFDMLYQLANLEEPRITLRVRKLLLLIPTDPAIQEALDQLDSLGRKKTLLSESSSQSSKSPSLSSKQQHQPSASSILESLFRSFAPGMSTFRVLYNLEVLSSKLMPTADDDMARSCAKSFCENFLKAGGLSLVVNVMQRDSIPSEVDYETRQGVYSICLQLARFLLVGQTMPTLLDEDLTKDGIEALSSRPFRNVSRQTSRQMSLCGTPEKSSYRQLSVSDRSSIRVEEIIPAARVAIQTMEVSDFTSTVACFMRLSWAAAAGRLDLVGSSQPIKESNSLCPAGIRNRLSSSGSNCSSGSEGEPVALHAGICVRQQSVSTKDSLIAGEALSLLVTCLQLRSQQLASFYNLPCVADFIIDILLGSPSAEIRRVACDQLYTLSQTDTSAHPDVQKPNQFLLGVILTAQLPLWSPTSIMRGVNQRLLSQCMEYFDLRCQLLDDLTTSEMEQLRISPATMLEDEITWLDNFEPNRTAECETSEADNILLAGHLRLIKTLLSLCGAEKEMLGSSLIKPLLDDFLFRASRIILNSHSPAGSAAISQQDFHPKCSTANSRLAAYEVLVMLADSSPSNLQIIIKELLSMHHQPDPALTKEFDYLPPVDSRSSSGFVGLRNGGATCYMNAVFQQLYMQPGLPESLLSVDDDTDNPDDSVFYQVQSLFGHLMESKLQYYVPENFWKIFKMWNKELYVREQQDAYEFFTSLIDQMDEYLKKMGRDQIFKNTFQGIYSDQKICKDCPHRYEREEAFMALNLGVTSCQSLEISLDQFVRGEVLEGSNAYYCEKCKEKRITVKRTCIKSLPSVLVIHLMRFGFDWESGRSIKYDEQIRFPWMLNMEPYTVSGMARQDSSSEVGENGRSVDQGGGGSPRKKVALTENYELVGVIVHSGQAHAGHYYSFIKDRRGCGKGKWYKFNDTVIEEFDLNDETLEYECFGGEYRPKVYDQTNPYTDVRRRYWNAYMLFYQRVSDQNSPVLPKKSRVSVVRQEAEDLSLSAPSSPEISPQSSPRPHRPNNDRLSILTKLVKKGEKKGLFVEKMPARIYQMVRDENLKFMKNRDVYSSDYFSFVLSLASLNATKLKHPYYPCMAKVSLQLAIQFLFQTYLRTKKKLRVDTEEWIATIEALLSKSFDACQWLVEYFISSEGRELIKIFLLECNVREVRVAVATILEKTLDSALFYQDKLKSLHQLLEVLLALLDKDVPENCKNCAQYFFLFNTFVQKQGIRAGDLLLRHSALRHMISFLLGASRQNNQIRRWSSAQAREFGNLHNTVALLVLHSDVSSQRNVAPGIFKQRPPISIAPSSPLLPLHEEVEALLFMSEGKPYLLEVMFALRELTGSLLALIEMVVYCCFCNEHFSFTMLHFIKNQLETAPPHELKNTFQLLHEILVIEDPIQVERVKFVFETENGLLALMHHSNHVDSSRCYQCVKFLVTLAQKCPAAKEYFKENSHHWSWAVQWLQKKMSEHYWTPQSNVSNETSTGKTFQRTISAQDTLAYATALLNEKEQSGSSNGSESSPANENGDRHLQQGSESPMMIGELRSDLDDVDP

O=C(CCl)NCCc1cccc2ccccc12
inactive: [1] 0.0202 | [2] -0.385 | [3] -0.0928 | [4] -0.0781 | [5] -0.212
